Experimental findings from PMC7862700, “An all-to-all approach to the identification of sequence-specific readers for epigenetic DNA modifications on cytosine” are described below.

Holding throughout (assay): DAPPL (digital affinity profiling via proximity ligation, sequencing); 10 mM Tris-HCl pH 7.5, 50 mM NaCl, 1 mM DTT, 4% glycerol, room temperature, 30 min; GST-TFs on glutathione beads, 16-mer random dsDNA library, 0.1% formaldehyde crosslink after washing; high values mean tight binding
One assay deals with T1, FLI1 (Homo sapiens, UniProt Q01543 1-452).
T1 sequence: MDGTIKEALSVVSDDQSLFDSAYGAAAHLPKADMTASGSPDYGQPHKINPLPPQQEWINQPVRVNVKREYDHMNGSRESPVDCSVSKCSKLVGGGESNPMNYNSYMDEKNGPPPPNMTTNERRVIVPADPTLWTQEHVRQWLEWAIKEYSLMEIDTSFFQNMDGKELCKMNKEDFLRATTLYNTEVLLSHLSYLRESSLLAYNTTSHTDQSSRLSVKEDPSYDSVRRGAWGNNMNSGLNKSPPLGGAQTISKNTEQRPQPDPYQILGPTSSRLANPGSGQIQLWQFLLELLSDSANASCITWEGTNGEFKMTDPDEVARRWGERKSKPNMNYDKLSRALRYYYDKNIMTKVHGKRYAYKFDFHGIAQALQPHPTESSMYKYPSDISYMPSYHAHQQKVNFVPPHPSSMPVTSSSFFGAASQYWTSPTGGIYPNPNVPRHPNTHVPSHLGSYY
The conditions noted are these: protein: recombinant; tags: N-terminal GST; dsDNA, one strand shown. The procedure, abridged: (§1)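 Sequencing on an Illumina NextSeq500 followed washing, crosslinking with 0.1% formaldehyde, proximity ligation (BsaI/T4 ligase, 1 h, 37 °C) and PCR amplification of pools that had been incubated for 30 min at room temperature with 200 nmole of a random double-stranded 16-mer DNA library in Tris/NaCl/DTT/glycerol buffer. Each pool held DNA-barcoded human transcription factors, expressed in yeast as GST fusions and captured on glutathione beads, plus a tag-only sample. Binding signal is a hexamer's read frequency for a factor divided by its frequency in the tag-only sample.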

The next assay deals with T2, ELK1 (Homo sapiens, UniProt P19419 1-428).
T2 sequence: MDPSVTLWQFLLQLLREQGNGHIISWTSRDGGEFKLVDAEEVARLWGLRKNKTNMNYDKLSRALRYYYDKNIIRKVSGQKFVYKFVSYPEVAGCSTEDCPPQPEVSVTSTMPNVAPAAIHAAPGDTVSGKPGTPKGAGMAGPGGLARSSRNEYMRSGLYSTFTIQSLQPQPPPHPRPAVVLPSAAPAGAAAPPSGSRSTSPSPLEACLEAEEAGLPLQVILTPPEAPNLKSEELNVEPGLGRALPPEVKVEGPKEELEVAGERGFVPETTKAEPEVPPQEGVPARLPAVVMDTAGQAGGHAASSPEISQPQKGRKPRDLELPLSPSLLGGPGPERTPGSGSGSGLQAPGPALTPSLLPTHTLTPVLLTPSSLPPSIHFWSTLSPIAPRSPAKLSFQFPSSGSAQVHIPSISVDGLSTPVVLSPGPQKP
The conditions noted are these: protein: recombinant; tags: N-terminal GST; dsDNA, one strand shown. The procedure, abridged:
as §1

The next assay concerns the target T3, GABPA (Homo sapiens, UniProt Q06546 1-454).
T3 sequence: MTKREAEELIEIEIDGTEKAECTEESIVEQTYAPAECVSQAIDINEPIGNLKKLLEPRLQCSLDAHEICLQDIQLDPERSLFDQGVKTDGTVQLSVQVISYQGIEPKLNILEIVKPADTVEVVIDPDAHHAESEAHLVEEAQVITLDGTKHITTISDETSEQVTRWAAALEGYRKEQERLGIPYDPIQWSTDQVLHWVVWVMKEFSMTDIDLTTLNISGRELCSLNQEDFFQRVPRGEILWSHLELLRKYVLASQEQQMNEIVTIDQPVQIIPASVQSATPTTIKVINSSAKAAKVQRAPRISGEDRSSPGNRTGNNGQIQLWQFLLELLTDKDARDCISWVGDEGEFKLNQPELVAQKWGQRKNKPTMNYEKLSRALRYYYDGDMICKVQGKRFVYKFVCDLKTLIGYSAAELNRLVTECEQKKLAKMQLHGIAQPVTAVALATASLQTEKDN
The conditions noted are these: protein: recombinant; tags: N-terminal GST; dsDNA, one strand shown. The procedure, abridged: as §1

In a further assay the target is T4, ERG (Homo sapiens, UniProt P11308 1-479).
T4 sequence: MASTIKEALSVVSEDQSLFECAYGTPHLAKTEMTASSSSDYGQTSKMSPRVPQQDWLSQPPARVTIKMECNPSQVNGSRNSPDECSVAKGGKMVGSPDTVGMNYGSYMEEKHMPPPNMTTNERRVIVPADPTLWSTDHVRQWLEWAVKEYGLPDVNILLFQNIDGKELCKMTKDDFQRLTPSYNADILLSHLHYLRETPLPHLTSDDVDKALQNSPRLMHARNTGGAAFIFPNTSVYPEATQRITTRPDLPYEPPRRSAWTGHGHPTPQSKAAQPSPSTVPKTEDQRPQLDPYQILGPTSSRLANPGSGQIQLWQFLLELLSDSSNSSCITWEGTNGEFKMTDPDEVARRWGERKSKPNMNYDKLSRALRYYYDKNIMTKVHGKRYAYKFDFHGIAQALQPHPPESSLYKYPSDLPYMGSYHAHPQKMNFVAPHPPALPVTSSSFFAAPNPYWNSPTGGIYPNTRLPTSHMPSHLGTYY
The conditions noted are these: protein: recombinant; tags: N-terminal GST; dsDNA, one strand shown. The procedure, abridged: as §1

The next assay addresses ELF1 (Homo sapiens, UniProt P32519 1-619). To be noted: protein: recombinant; tags: N-terminal GST; dsDNA, one strand shown. The procedure, abridged: as §1
In the next assay the target is T5, EHF (Homo sapiens, UniProt Q9NZC4 1-300).
T5 sequence: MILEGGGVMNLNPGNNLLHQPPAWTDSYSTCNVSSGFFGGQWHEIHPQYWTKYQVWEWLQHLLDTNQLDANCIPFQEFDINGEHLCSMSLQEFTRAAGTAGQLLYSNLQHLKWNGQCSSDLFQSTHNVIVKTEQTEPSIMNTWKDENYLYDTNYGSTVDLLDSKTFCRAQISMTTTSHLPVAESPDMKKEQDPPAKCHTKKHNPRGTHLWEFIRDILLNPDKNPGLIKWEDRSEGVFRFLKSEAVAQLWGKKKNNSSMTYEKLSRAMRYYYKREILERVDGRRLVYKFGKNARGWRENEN
To be noted: protein: recombinant; tags: N-terminal GST; dsDNA, one strand shown. The procedure, abridged:
as §1

A further assay has as its target SPI1 (Homo sapiens, UniProt P17947 1-270). The conditions noted are these: protein: recombinant; tags: N-terminal GST; dsDNA, one strand shown. The procedure, abridged: as §1
Another assay has as its target SPIB (Homo sapiens, UniProt Q01892 1-262). To be noted: protein: recombinant; tags: N-terminal GST; dsDNA, one strand shown. The procedure, abridged: as §1
The target of the next assay is T6, ELK3 (Homo sapiens, UniProt P41970 1-407).
T6 sequence: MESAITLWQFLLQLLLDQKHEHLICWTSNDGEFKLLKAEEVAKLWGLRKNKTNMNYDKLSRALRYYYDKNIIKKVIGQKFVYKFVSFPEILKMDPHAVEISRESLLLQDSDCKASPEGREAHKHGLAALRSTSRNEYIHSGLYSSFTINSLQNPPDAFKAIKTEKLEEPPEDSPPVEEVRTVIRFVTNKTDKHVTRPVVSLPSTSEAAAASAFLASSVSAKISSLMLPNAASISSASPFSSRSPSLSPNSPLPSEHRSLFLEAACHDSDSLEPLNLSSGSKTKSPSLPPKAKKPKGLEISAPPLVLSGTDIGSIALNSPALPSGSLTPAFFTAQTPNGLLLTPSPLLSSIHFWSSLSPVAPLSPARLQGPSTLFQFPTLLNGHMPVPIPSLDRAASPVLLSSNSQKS
The conditions noted are these: protein: recombinant; tags: N-terminal GST; dsDNA, one strand shown. The procedure, abridged: as §1

The target in another assay is ETV5 (Homo sapiens, UniProt P41161 1-510). To be noted: protein: recombinant; tags: N-terminal GST; dsDNA, one strand shown. The procedure, abridged:
as §1

Another assay deals with HSF1 (Homo sapiens, UniProt Q00613 1-529). The conditions noted are these: protein: recombinant; tags: N-terminal GST; chain copies: 3; dsDNA, one strand shown. The procedure, abridged: as §1
A further assay has as its target T7, SPIC (Homo sapiens, UniProt Q8N5J4 1-248).
T7 sequence: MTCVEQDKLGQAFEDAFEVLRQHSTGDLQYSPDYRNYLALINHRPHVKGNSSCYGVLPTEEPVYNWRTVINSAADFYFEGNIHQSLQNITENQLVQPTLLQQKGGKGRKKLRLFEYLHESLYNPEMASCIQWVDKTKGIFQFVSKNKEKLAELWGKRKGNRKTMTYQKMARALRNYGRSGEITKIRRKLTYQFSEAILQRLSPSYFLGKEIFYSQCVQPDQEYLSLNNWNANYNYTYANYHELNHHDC
To be noted: protein: recombinant; tags: N-terminal GST; dsDNA, one strand shown. The procedure, abridged:
as §1

In a further assay the target is ELF4 (Homo sapiens, UniProt Q99607 1-663). The conditions noted are these: protein: recombinant; tags: N-terminal GST; dsDNA, one strand shown. The procedure, abridged: as §1
The target in a further assay is T8, ELK4 (Homo sapiens, UniProt P28324-2 1-405).
T8 sequence: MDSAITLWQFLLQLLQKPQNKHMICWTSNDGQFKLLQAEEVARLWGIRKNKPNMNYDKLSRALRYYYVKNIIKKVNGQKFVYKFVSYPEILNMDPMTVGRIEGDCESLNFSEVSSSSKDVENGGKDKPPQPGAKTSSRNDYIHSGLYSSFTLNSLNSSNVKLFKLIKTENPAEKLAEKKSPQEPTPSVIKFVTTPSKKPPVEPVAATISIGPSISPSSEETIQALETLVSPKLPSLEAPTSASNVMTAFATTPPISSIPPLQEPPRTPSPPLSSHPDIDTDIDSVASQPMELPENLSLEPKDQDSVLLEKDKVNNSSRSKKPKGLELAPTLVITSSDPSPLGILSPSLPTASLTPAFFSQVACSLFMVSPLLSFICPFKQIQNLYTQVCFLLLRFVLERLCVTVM
The conditions noted are these: protein: recombinant; tags: N-terminal GST; dsDNA, one strand shown. The procedure, abridged: as §1

The next assay concerns the target T9, ETV2 (Homo sapiens, UniProt O00321 1-342).
T9 sequence: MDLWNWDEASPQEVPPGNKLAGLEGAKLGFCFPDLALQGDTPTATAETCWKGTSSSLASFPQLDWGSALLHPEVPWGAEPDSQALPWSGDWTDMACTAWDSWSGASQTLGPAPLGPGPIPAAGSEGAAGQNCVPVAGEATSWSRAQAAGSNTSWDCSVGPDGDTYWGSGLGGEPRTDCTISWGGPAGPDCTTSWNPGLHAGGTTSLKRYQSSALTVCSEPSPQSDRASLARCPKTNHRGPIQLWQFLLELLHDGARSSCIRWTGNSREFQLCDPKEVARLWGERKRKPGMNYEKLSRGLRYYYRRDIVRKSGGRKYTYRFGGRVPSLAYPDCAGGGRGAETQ
To be noted: protein: recombinant; tags: N-terminal GST; dsDNA, one strand shown. The procedure, abridged:
as §1

The next assay addresses T10, ELF3 (Homo sapiens, UniProt P78545 1-371).
T10 sequence: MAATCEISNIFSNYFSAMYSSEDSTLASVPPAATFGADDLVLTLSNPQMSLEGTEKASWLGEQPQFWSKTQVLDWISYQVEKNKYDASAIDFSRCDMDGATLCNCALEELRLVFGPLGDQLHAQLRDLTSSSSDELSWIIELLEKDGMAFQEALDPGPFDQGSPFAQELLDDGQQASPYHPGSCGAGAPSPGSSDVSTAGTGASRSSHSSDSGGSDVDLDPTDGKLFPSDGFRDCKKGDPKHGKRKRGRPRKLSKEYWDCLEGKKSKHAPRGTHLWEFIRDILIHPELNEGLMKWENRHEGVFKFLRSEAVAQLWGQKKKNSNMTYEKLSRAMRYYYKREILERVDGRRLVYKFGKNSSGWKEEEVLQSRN
To be noted: protein: recombinant; tags: N-terminal GST; dsDNA, one strand shown. The procedure, abridged:
as §1

In a further assay the target is ETV1 (Homo sapiens, UniProt P50549 1-477). To be noted: protein: recombinant; tags: N-terminal GST; dsDNA, one strand shown. The procedure, abridged:
as §1

SPIB, sequence (Q01892 whole entry): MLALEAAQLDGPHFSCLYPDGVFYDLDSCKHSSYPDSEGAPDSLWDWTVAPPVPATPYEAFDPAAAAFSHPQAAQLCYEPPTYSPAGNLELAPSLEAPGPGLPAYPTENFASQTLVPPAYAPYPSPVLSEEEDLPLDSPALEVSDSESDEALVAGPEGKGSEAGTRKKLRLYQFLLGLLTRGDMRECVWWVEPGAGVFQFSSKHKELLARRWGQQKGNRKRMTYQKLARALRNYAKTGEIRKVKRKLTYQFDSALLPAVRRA
ETV1, sequence (P50549 whole entry): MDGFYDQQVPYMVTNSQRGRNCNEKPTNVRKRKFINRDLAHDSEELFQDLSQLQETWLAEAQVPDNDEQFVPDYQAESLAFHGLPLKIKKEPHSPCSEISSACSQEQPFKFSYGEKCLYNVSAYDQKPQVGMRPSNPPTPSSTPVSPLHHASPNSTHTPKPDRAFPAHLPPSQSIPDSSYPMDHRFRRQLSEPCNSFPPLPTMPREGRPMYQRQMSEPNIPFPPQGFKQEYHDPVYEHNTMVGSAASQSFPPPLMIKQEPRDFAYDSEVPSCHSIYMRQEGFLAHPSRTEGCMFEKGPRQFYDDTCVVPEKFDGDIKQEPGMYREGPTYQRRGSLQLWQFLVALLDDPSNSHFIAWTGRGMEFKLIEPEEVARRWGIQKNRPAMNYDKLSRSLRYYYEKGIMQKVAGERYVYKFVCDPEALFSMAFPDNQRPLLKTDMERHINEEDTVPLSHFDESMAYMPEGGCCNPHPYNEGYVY
ELF1, sequence (P32519 whole entry): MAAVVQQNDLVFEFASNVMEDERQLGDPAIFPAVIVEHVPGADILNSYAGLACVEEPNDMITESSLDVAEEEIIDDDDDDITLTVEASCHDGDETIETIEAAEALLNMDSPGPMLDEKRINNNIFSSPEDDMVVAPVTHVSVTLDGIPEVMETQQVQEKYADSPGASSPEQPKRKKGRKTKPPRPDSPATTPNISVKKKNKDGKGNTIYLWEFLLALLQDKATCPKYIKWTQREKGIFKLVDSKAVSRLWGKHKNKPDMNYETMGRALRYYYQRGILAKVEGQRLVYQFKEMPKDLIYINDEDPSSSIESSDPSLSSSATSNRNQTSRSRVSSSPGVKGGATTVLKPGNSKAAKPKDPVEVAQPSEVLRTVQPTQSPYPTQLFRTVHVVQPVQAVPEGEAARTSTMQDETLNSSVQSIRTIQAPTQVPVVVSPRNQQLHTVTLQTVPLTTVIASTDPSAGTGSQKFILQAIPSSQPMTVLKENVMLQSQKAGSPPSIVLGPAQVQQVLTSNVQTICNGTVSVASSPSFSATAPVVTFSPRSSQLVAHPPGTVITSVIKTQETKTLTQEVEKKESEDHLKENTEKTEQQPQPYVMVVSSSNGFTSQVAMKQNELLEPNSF
HSF1, sequence (Q00613 whole entry): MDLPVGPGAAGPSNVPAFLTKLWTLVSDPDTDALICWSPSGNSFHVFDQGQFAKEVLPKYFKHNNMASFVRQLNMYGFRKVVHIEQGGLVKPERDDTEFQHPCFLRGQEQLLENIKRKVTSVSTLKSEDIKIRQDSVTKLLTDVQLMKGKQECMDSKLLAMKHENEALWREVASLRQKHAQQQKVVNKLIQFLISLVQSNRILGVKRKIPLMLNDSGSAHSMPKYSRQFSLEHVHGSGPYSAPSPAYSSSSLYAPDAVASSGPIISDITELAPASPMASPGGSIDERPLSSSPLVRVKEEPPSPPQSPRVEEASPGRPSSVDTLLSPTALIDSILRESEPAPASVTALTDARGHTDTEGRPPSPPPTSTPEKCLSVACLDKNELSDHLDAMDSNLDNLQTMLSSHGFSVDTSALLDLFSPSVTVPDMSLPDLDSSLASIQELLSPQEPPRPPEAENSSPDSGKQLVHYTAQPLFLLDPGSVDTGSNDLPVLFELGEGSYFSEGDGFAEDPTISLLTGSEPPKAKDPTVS
ETV5, sequence (P41161 whole entry): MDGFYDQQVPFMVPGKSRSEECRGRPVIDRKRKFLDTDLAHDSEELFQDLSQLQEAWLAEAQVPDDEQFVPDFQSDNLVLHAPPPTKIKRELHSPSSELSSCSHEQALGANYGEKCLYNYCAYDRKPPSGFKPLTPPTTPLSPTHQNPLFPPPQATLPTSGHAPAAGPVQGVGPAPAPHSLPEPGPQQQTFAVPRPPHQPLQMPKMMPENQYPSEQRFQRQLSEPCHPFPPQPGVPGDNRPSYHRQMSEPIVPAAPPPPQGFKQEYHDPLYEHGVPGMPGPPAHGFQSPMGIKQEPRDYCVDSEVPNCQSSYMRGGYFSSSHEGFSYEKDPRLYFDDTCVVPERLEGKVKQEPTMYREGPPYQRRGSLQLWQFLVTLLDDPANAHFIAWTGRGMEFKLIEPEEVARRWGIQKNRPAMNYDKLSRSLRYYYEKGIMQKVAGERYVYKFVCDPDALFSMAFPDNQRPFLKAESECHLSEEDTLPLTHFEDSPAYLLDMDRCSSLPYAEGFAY
ELF4, sequence (Q99607 whole entry): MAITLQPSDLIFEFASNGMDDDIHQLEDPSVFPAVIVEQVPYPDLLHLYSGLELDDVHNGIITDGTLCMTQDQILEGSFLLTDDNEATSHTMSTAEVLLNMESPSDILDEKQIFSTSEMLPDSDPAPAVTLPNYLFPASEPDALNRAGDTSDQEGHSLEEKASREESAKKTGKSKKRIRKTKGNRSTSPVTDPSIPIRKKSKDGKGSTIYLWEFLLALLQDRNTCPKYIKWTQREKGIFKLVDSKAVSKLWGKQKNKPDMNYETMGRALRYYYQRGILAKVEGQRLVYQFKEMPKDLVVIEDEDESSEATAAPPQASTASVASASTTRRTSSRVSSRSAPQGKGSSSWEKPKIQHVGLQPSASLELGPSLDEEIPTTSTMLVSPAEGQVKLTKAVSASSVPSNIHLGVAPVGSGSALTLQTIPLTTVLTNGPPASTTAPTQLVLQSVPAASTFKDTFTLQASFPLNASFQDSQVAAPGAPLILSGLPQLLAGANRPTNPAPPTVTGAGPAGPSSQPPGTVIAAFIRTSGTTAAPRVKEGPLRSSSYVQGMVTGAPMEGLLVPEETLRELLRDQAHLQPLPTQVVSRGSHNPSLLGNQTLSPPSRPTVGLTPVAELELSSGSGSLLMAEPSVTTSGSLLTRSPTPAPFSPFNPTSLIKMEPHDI

Take TCCACG: the binding signal in the assay with FLI1 is 1.09 fold enrichment (6-mer frequency, TF over GST control); in the assay with ELK1 it was 1.08 fold enrichment (6-mer frequency, TF over GST control); with GABPA it was 1.2 fold enrichment (6-mer frequency, TF over GST control); with ERG, 1.09 fold enrichment (6-mer frequency, TF over GST control); with ELF1 it was 1.09 fold enrichment (6-mer frequency, TF over GST control); with EHF, 1.06 fold enrichment (6-mer frequency, TF over GST control). Moreover, the binding signal with SPI1 was 1.06 fold enrichment (6-mer frequency, TF over GST control); in the assay with SPIB, 1.11 fold enrichment (6-mer frequency, TF over GST control); in the assay with ELK3, 1.14 fold enrichment (6-mer frequency, TF over GST control); in the assay with ETV5, 1.04 fold enrichment (6-mer frequency, TF over GST control); in the assay with HSF1, 1.15 fold enrichment (6-mer frequency, TF over GST control); in the assay with SPIC, 1.15 fold enrichment (6-mer frequency, TF over GST control). The binding signal in the assay with ELF4 is 1.13 fold enrichment (6-mer frequency, TF over GST control); with ELK4, 1.13 fold enrichment (6-mer frequency, TF over GST control); with ETV2 it was 1.3 fold enrichment (6-mer frequency, TF over GST control); with ELF3 it was 1.02 fold enrichment (6-mer frequency, TF over GST control); in the assay with ETV1 it was 1.08 fold enrichment (6-mer frequency, TF over GST control).
